Source: PubChem BioAssay (several laboratories)
BH1578 lux ind = inducers of Vibrio cholerae quorum light production without autoinducers, primary screen, BH1578 luxS cqsA deficient, single point. V. cholerae BH1578 lux reporter, luminescence, 6 h. activation, % at 18.7 µM. 0.16% of 350,000 active. AID 588436, 2011; in the data active = activation mostly above about 9.7%, no sharp cut-off; inconclusive = no clear call, values can overlap the other calls; inactive = mostly below about 3.7%
BoNT-A LC inh2 = BoNT/A light chain protease inhibitors, primary screen, biochemical, flow cytometry, MLPCN library. multiplex microsphere protease substrate cleavage. 0.17% of 360,000 active. inhibition, % at 10 µM. Botulinum neurotoxin type A light chain protease (Clostridium botulinum A str. ATCC 3502). AID 588499, 2011; note: plate controls were buffer without enzyme for full effect and enzyme alone for no effect
BoNT-F LC inh = BoNT/F light chain protease inhibitors, primary screen, biochemical, flow cytometry, MLPCN library; Multiplex microsphere protease cleavage assay; inhibition, % at 10 µM; 0.22% of 360,000 active; AID 588497, 2011; in the data active = inhibition above about 35%, passing the limit was not always enough; inconclusive = no clear call, values can overlap the other calls; note: plate controls were buffer without enzyme for full effect and enzyme alone for no effect
Bead autofluor = flagged as autofluorescent in microsphere protease counterscreen; fluorescence intensity (concentration not given with the values); compound autofluorescence counterscreen, microsphere flow cytometry; hits give high values; 3.1% of 360,000 active; in the data active = fluorescence intensity above about 16000; inconclusive = no clear call, values can overlap the other calls
Anthrax LF inh2 = Bacillus anthracis LF protease inhibitors, primary screen, biochemical, multiplex microsphere, MLPCN library; Lethal factor (Bacillus anthracis), P15917; multiplex microsphere protease cleavage assay; inhibition, % at 10 µM; 0.12% of 360,000 active; AID 588501, 2011; note: plate controls were buffer without enzyme for full effect and enzyme alone for no effect
Numbers without * were called inactive; i = inactive; u = inconclusive; x = not tested or not shown. Only some compounds are listed: those with a hit (about 3.5% of all), similar ones and a draw of the others. Cut-off read from the data, not from the text of the source, unless noted: active = inhibition above about 30%; inconclusive = no clear call, values can overlap the other calls; inactive = below that.

SMILES | BH1578 lux ind | BoNT-A LC inh2 | BoNT-F LC inh | Bead autofluor | Anthrax LF inh2
COCCn1c(SCC(=O)NC(=O)NC2CCCC2)nc2ccccc2c1=O | 0 | 0 | -4 | 5558 | -6
COc1ccc(C(=O)NCc2ccc(F)cc2)cc1S(=O)(=O)N1CCCC1 | i | 4 | 12 | u | 7
COc1ccc(OCC(O)CNC(=O)c2ccc(Br)cc2)cc1 (stereo unspecified) | i | 3 | 6 | 21623* | -6
Cc1ccnc(NC(=O)c2cc(-n3cnnc3)ccc2Cl)c1 | 1 | u | 0 | 22908* | 2
CCOc1ccc(S(=O)(=O)N2CCOCC2)cc1NC(=O)CN1C(=O)NC(C)(c2ccccc2)C1=O (stereo unspecified) | 0 | x | x | x | x
O=C(NCc1ccccc1Cl)c1ccc2c(c1)OCO2 | i | 3 | -4 | 6016 | -1
CCCCOC(=O)c1ccc(NC(=O)c2ccoc2C)cc1 | 5 | 0 | 1 | 20473* | -4
CN(Cc1ccccc1)C(=O)CSc1nnc(-c2ccco2)n1-c1ccccc1 | 1 | -2 | 0 | 19956* | -1
O=C1N/C(=N\N=C\c2ccc3ncccc3c2)SC1Cc1ccc(SC(F)F)cc1 (stereo unspecified) | -4 | u | 4 | 20635* | 1
Cc1cc(C)nc(N2CCCC(C(=O)Nc3cc(F)ccc3C)C2)n1 (stereo unspecified) | -1 | 2 | 2 | 22529* | -3
C=CCn1c(O)c(N=NC(=S)Nc2ccc(OC)c(Cl)c2)c2ccccc21 | 0 | 29 | 6 | 8602 | 30*
O=C(Nc1ccccc1)c1cn(CCBr)cn1 | 1 | 0 | u | 3416 | -9
COc1ccc(NC(=O)N2CCN(c3cccc(C(F)(F)F)c3)CC2)cc1OC | i | -1 | -4 | 19995* | -4
COc1cccc(C#Cc2c(C=O)n(C)c3ccccc23)c1 | 2 | 36* | 13 | 3517 | 37*
CCC(c1nnnn1CCOC)N(Cc1cc2cc(C)c(C)cc2[nH]c1=O)CC1CCCO1 (stereo unspecified) | 1 | 3 | -2 | 15328 | -2
O=C(NCc1ccccc1)c1cc(-c2cccs2)on1 | 0 | 5 | 7 | 18644* | -9
O=C(C1CC(=O)N(c2ccccc2)C1)N1CCN(C2=NS(=O)(=O)c3ccccc32)CC1 (stereo unspecified) | 0 | -1 | 0 | 23523* | 0
COc1ccc(C(=O)NNC(=O)c2cc(C)nc3ccccc23)cc1 | -2 | 3 | 0 | 8209 | -2
Cc1ccc(C(=O)Nc2cccc(C(=O)N3CCN(C)CC3)c2)cc1 | 0 | 0 | 1 | 8113 | 5
CCSc1nnc(-c2ccccc2N)c(=O)[nH]1 | -3 | 0 | -1 | 23571* | -4
Cc1cc(C)c2[nH]c(=O)c(C(c3nnnn3CC3CCCO3)N3CCCC(C)C3)cc2c1 (stereo unspecified) | i | 0 | 9 | 11124 | -9
CCCC(=O)Nc1ccc(OCC(=O)OC)cc1 | -11 | 0 | -30 | 3063 | -1
COc1ccc(OC)c(CCNC(=O)CS(=O)(=O)Cc2nc(-c3ccc(C)cc3)oc2C)c1 | i | -3 | -5 | 23969* | -1
COc1ccc(C)cc1NC(=O)NCCC1=CCCCC1 | -1 | -4 | -5 | 21584* | -2
CC1C(=O)N2CCCc3cc(S(=O)(=O)N4CCC(C(N)=O)CC4)cc1c32 (stereo unspecified) | 0 | -5 | -4 | 4929 | -2
SMILES | BH1578 lux ind | BoNT-A LC inh2 | BoNT-F LC inh | Bead autofluor | Anthrax LF inh2
O=C(c1cc(Cl)ccc1Cl)N1CCc2ccccc21 | -1 | 5 | u | 3260 | -11
O=C(NCc1ccccc1)C(c1ccncc1)N(C(=O)c1csnn1)c1cccc(F)c1 (stereo unspecified) | 0 | 1 | 3 | 6225 | 2
CCn1c(=O)[nH]c2cc(C(=O)N3CCN(c4ccccc4)CC3)ccc2c1=O | i | u | 0 | 22918* | -6
O=[N+]([O-])c1ccc(CN2CC(N3CCN(CC4CC4)CC3)CS2(=O)=O)cc1 (stereo unspecified) | i | 0 | -5 | 3095 | -6
COc1ccc(C2C(C(=O)O)CC(=O)N2C2CCCCC2)cc1 (stereo unspecified) | i | u | 2 | 20476* | 1
O=C(O)c1ccc(CSc2nnc(Cc3ccccc3)o2)cc1 | i | -3 | -2 | 16912* | -5
CC(=O)Oc1ccc(-c2cccc(C(=O)N(C)c3ccc(O)cc3)c2)cc1 | i | -2 | 2 | 4649 | -1
Cc1ccccc1C(=O)NNc1ccc([N+](=O)[O-])cc1 | 2 | u | 10 | 19390* | -8
Cc1ccc(-n2ncc(C(=O)N3CCc4ccccc4C3)c2NC(=O)c2ccco2)cc1C | -1 | 1 | 1 | 23443* | -2
COC(=O)c1c(NC(=O)CCCC(=O)O)sc(C)c1C | 1 | 0 | -1 | 3425 | 0
O=C(CN1CCN(c2ccccc2O)CC1)Nc1cccnc1Cl | i | 0 | 0 | 4307 | 3
CCCCN(CCCC)S(=O)(=O)c1ccc(NC(=O)CN2CCOCC2)cc1 | 0 | 5 | 4 | 20756* | 1
Cc1ccc2cccc(OCC(=O)Nc3cccc(S(=O)(=O)N4CCCC4)c3)c2n1 | -1 | -1 | -13 | 6018 | 1
CC(CN1CCN(C)CC1)OC(=O)c1cccc(F)c1 (stereo unspecified) | -1 | 0 | -14 | 4117 | -1
CC1CCN(c2ncnc3c2cnn3-c2ccccc2)CC1 | 0 | 2 | 1 | 4149 | -3
CCOC(=O)c1c(NC(=S)Nc2ccccc2)sc2c1CCCCC2 | i | 2 | -5 | 10509 | 2
O=c1oc2ccccc2cc1-c1nc(-c2cccs2)cs1 | 0 | 58* | 32 | 8352 | 41*
CCOc1cc(Cl)c(S(=O)(=O)NCc2cccnc2)cc1Cl | 0 | 1 | -1 | 3591 | -5
CNC(=O)COC(=O)c1ccc(NS(=O)(=O)c2ccc3c(c2)OCCO3)cc1 | i | 5 | 43* | 3442 | 0
NNC(=O)c1ccc(COc2ccccc2)cc1 | 0 | 2 | -4 | 2443 | 1
Cc1onc(-c2ccccc2Cl)c1C(=O)Nc1ccccc1O | 0 | 2 | 7 | 2960 | 0
CCN(CC)S(=O)(=O)c1ccc(S(=O)(=O)N(CC(=O)Nc2ccccc2)CC2CCCO2)cc1 (stereo unspecified) | -1 | -4 | -5 | 17027* | 0
Cc1sc2nc(SCC(=O)NCc3ccco3)n(C)c(=O)c2c1C | i | 1 | -4 | 3206 | -2
